ANO1 activ – TMEM16A chloride channel activators or potentiators, primary screen, cell-based, HTS; 340,000 tested, 0.3% active; B-score at 10 µM; HEK293 TMEM16A/YFP-H148Q/I152L, iodide quench fluorescence; stronger effect = lower value;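 active = fluorescence-ratio B-score plate-corrected deviation score at least 3 library SD below zero, with starting fluorescence score within 5 deviations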;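 note: channel opened by trigger with iodide after compound preincubation; score built on the fluorescence ratio of max minus min over baseline; more negative score means more quench and so TMEM16A activation or potentiation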
hiPSC survival – enhancers of single-cell hiPSC survival, primary screen, ATPlite luminescence | 100% = ROCK inhibitor wells, 0% = DMSO | survival enhancement, % at 20 µM | 360,000 tested, 0.044% active; in the data active = survival enhancement above about 18%;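 note: cells exposed to compounds for 16 hours before the ATP read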
DAGLB inh – DAGLB lipase inhibitors, primary screen, biochemical, fluorescence, HTS. Diacylglycerol lipase-beta (Homo sapiens), Q8NCG7. HEK293T DAGLB membrane lysate, EnzChek fluorogenic substrate. inhibition, % at 5.17 µM. 340,000 tested, 0.059% active; in the data active = inhibition above about 34%;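 note: 0% = enzyme with vehicle and 100% = wells lacking enzyme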
ANO1 block – TMEM16A chloride channel inhibitors, primary screen, cell-based, HTS. Anoctamin-1 (Mus musculus), Q8BHY3. HEK293 TMEM16A/YFP iodide influx fluorescence, ionomycin. normalized B-score (activity score, 25-100; higher = stronger inhibition) at 10 µM. 310,000 tested, 1.2% active;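 active = ratio plate-corrected score three or more library SD toward inhibition, starting fluorescence score within five deviations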;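 note: score derived from kinetic fluorescence span divided by baseline fluorescence per well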
ABCB6 inh MLPCN – ABCB6 transporter inhibitors, primary screen, K562-ABCB6 cells, flow cytometry, MLPCN library | K562-ABCB6 porphyrin accumulation, 1 h; stronger effect = lower value | fluorescence ratio to DMSO, % at 10 µM | 360,000 tested, 0.19% active;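 active = fluorescence ratio to DMSO below 75%, the collection mean minus 3 SD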;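 note: signal is porphyrin accumulated inside mitochondria; 100% equals median channel fluorescence of DMSO control wells; lower ratio means ABCB6 inhibition with less porphyrin fluorescence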
TMEM16A reconf – TMEM16A chloride channel inhibitors, confirmation, cell-based, re-confirmation | shares compounds with ANO1 block | HEK293 TMEM16A/YFP-H148Q, iodide quench fluorescence; ionomycin added to raise cell calcium | inhibition, % at 10 µM | 2,300 tested, 39% active | AID 652189, 2013;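 active = mean duplicate percent inhibition, scaled so buffer wells are 0 and the reference blocker 100, over three buffer SD above buffer mean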
HEK293 Ca mobil – calcium mobilization in TMEM16A/YFP HEK293 cells, confirmation, counter-screen for TMEM16A inhibitor project. 2,300 tested, 2% active. AID 652231, 2013. Fluo4 calcium mobilization. shares compounds with ANO1 block. calcium response (% of ionomycin), % at 10 µM;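 active = duplicate-averaged calcium signal over 20% of the ionomycin maximum, relative to buffer baseline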;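 note: each well's signal is peak minus trough fluorescence divided by its pre-addition baseline; 0% = buffer wells and 100% = ionomycin wells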
Parental YFP cnt – iodide YFP quench changes in parental YFP-HEK293, counter-screen for TMEM16A inhibitor project, cell-based | shares compounds with ANO1 block | ionomycin | YFP ratio F(max-min)/F0 at 10 µM | 2,300 tested, under 10 active | AID 652233, 2013;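 active = yellow fluorescent protein signal ratio exceeding the buffer control mean by over 5 SD of those controls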;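 note: ratio is mean of duplicate wells from kinetic YFP trace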
ClC-1 inh – ClC-1 chloride channel inhibition, selectivity assay for TMEM16A inhibitor project, cell-based, voltage-dependent ClC-1; CHO ClC-1-YFP, iodide influx fluorescence quench; iodide control reads 0, buffer control 100; shares compounds with ANO1 block; 2,300 tested, under 10 active; ratio percent, % at 10 µM;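 active = duplicate-mean ratio percent above the mean of iodide-only control wells, which defines zero, plus 5 of their SD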;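 note: higher percent means stronger block of ClC-1 iodide influx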
Target sequence (P35524 whole entry, looked up): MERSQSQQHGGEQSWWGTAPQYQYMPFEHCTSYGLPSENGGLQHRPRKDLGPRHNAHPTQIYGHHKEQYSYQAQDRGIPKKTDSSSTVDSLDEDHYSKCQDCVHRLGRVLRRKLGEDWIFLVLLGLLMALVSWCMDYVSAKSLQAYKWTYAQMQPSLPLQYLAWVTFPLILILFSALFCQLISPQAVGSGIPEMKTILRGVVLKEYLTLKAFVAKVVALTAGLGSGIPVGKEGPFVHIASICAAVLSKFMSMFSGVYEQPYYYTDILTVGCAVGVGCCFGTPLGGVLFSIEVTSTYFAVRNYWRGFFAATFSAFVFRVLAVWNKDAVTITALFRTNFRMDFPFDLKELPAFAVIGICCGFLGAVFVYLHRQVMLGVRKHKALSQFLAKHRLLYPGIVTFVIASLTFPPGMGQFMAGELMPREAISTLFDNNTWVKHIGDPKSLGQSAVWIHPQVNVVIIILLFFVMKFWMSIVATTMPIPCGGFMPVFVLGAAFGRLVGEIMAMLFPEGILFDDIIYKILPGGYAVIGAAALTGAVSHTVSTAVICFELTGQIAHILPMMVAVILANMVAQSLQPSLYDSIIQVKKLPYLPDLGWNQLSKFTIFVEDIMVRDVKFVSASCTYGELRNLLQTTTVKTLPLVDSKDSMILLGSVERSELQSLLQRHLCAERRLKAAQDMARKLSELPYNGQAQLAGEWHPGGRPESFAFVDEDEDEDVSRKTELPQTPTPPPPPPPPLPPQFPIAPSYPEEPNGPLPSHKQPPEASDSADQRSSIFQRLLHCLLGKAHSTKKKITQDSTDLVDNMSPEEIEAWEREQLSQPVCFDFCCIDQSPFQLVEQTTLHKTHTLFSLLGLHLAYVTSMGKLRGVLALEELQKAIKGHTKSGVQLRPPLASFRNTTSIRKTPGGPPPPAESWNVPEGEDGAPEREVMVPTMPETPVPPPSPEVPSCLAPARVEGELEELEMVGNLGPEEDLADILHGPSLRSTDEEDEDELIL
Numbers without * were called inactive. Compounds with a hit are over-represented: about 1.5% of the library has one in this group of screens.

Screening CC1CCN(S(=O)(=O)c2ccc(Cl)s2)CC1 returned ANO1 activ inactive, hiPSC survival 5, DAGLB inh -6 and ABCB6 inh MLPCN 96.
COc1cccc(CN(C)C(=O)c2cc(COc3ccc4ncccc4c3)on2)c1 was read as ANO1 activ inactive, hiPSC survival 0, DAGLB inh -2, ANO1 block 25*, ABCB6 inh MLPCN 91, TMEM16A reconf 38%*, HEK293 Ca mobil inactive, Parental YFP cnt -0.98 and ClC-1 inh -34.
`Cc1ccc(C(=O)N2c3ccccc3N(Cc3ccccc3)C(=O)C2(C)C)cc1` gave ANO1 activ inactive, hiPSC survival -1, DAGLB inh 0, ANO1 block 100*, ABCB6 inh MLPCN 90, TMEM16A reconf 24%*, HEK293 Ca mobil inactive, Parental YFP cnt -0.97 and ClC-1 inh -10.
For CC(C)(C)c1csc(NC(=O)Cc2ccc(S(=O)(=O)N3CCOCC3)s2)n1 the results were ANO1 activ inactive, hiPSC survival 0, DAGLB inh 0, ANO1 block 100*, ABCB6 inh MLPCN 97, TMEM16A reconf 24%*, HEK293 Ca mobil inactive, Parental YFP cnt -1.2 and ClC-1 inh -5.
CCCCn1c(N)c(N(CCOC)C(=O)CCS(=O)(=O)c2ccc(Cl)cc2)c(=O)[nH]c1=O was read as ANO1 activ inactive, hiPSC survival 0, DAGLB inh -2, ANO1 block inactive and ABCB6 inh MLPCN 96.
Nc1c(C(=O)O)ccc2c1C(=O)c1ccccc1C2=O was read as ANO1 activ inactive, hiPSC survival 2, DAGLB inh 30, ANO1 block inactive and ABCB6 inh MLPCN 127.
O=C1C=C(CCc2ccccc2)CCC1 was read as hiPSC survival 2, DAGLB inh -7 and ABCB6 inh MLPCN 101.
COc1ccc(S(=O)(=O)N2CCCCCC2)cc1C(=O)N(C)Cc1c(F)cccc1Cl was read as ANO1 activ inactive, hiPSC survival 0, DAGLB inh -3 and ABCB6 inh MLPCN 91.
`Cc1occc1C(=O)N/N=C/C=C/c1ccc(N(C)C)cc1` gave ANO1 activ inactive, hiPSC survival -1, DAGLB inh 2, ANO1 block inactive, ABCB6 inh MLPCN 114, TMEM16A reconf inactive, HEK293 Ca mobil inactive, Parental YFP cnt -1.1 and ClC-1 inh -8.
Screening COc1ccc(CN2C(=O)c3ccccc3C(/C=N\OCc3ccc(C)cc3)C2=O)cc1 (stereo unspecified) returned ANO1 activ inactive, hiPSC survival 0, DAGLB inh -2, ANO1 block inactive, ABCB6 inh MLPCN 102, TMEM16A reconf 26%*, HEK293 Ca mobil inactive, Parental YFP cnt -1.3 and ClC-1 inh -6.
COc1cccc(CNc2nc3cc(-c4cnn(Cc5ccccc5)c4)sc3c(=O)n2C)c1 was read as hiPSC survival -2 and ABCB6 inh MLPCN 86.
`C[C@@H]1CN([C@@H](C)CO)C(=O)CCCn2nncc2CO[C@@H]1CN(C)S(=O)(=O)c1ccccc1C#N` gave hiPSC survival -3, DAGLB inh -2 and ABCB6 inh MLPCN 102.
`CC(C)CCN(C(=O)CNC(=O)c1ccco1)C(C(=O)NC1CCCCC1)c1ccco1` (stereo unspecified) gave hiPSC survival 2, DAGLB inh 1, ANO1 block 25*, ABCB6 inh MLPCN 99, TMEM16A reconf 19%*, HEK293 Ca mobil inactive, Parental YFP cnt -1.1 and ClC-1 inh -6.
`CCOC(=O)c1c(-c2ccccc2)csc1NC(=O)CSc1nc(N)cc(N)n1` gave ANO1 activ inactive, hiPSC survival 1, DAGLB inh 1, ANO1 block 25*, ABCB6 inh MLPCN 92, TMEM16A reconf 30%*, HEK293 Ca mobil inactive, Parental YFP cnt -0.85 and ClC-1 inh -5.
For Cc1cc(Br)ccc1NC(=O)CNC(=O)c1cnn(C)c1 the results were ANO1 activ inactive, hiPSC survival 0, DAGLB inh 1 and ABCB6 inh MLPCN 101.
Screening CC1=CC(C)(C)N(S(=O)(=O)c2ccc(C)cc2)c2cc(C)ccc21 returned ANO1 activ inactive, hiPSC survival -1, DAGLB inh -18, ANO1 block 25*, ABCB6 inh MLPCN 101, TMEM16A reconf inactive, HEK293 Ca mobil inactive, Parental YFP cnt -1.2 and ClC-1 inh -10.
O=C(Cn1cnc2c(oc3ccccc32)c1=O)N1CCCc2ccccc21 was read as ANO1 activ inactive, hiPSC survival -2, DAGLB inh -2, ANO1 block inactive and ABCB6 inh MLPCN 99.
CCN(C(=O)CC(C)C)c1nnc(Cn2nnc3ccccc32)s1 was read as ANO1 activ inactive, hiPSC survival 0, DAGLB inh -2, ANO1 block inactive and ABCB6 inh MLPCN 97.
Screening O=C(Cn1ccnc1[N+](=O)[O-])N(CCO)CCO returned hiPSC survival -3, DAGLB inh -1 and ABCB6 inh MLPCN 99.
`Cc1cn2c(=O)c(C(=O)N3CCN(c4ccccc4Cl)CC3)cnc2s1` gave ANO1 activ inactive, hiPSC survival 2, DAGLB inh 0, ANO1 block inactive and ABCB6 inh MLPCN 100.
COc1ccc(NC(=O)CN(C)C(=O)c2sc3cc(Cl)ccc3c2Cl)cc1 was read as ANO1 activ inactive, hiPSC survival 0, DAGLB inh 0, ANO1 block inactive and ABCB6 inh MLPCN 96.
Screening O=C1/C(=C/c2ccc(O)c(O)c2)Oc2cc(O)ccc21 returned ANO1 activ inactive, hiPSC survival -2, DAGLB inh 5, ANO1 block inactive, ABCB6 inh MLPCN 252, TMEM16A reconf 20%*, HEK293 Ca mobil 34%*, Parental YFP cnt -1.5 and ClC-1 inh -62.
